Reference: PubChem BioAssay (NCI)
This is part of a sample that, as a whole, favours compounds with a hit. Of some 83,000 tested, about 20% had one in any assay.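 Percent growth is the endpoint: 0 to 100 indicates growth inhibition (40 means 60% inhibition), 0 means no net growth, and negative values indicate cell death.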 Unmarked numbers belong to inactive results. The source made the active and inactive calls. The calls were made as follows: active = growth percent below 10; inactive = the rest.

Tests used:
Test in all cases: NCI-60 one-dose screen, 48 h (100 = growth as untreated, 0 = no growth, -100 = all killed)
Settings in all cases: 10 µM unless noted
HT29 colon = system: HT29 colon
SNB-75 CNS = system: SNB-75 CNS
SNB-19 CNS = system: SNB-19 CNS
U251 CNS = system: U251 CNS
PC-3 prostate = system: PC-3 prostate
SK-MEL-5 melanoma = system: SK-MEL-5 melanoma
UACC-62 melanoma = system: UACC-62 melanoma
LOX IMVI melanoma = system: LOX IMVI melanoma
SK-MEL-28 melanoma = system: SK-MEL-28 melanoma
SK-MEL-2 melanoma = system: SK-MEL-2 melanoma

SMILES: CC(=O)Nc1ccc2c(c1)Cc1c(F)c(F)c(F)c(F)c1-2
- growth (HT29 colon): 97.1%
- growth (SNB-75 CNS): 44%
- growth (SNB-19 CNS): 90.3%
- growth (U251 CNS): 78.8%
- growth (PC-3 prostate): 81.9%
- growth (SK-MEL-5 melanoma): 84.7%
- growth (UACC-62 melanoma): 77.4%
- growth (LOX IMVI melanoma): 80.3%
- growth (SK-MEL-28 melanoma): 102%
- growth (SK-MEL-2 melanoma): -27.7% (active)

SMILES: O=C(Nc1cccc(C(F)(F)F)c1)Nc1ccc(OCc2nnc(-c3ccc(Cl)cc3)o2)c(F)c1
- growth (HT29 colon): 60.2%
- growth (SNB-75 CNS): 39.4%
- growth (SNB-19 CNS): 69.9%
- growth (U251 CNS): 52.7%
- growth (PC-3 prostate): 45.9%
- growth (SK-MEL-5 melanoma): 77.5%
- growth (UACC-62 melanoma): 68.8%
- growth (LOX IMVI melanoma): 63.5%
- growth (SK-MEL-28 melanoma): 73.5%
- growth (SK-MEL-2 melanoma): 78.7%

SMILES: O=C1NC(=O)/C(=C\c2ccccc2)C2=C1CCCC2
- growth (HT29 colon): 104%
- growth (SNB-75 CNS): 102%
- growth (SNB-19 CNS): 88%
- growth (U251 CNS): 2.63% (active)
- growth (PC-3 prostate): 20.3%
- growth (SK-MEL-5 melanoma): -78.7% (active)
- growth (UACC-62 melanoma): 30%
- growth (LOX IMVI melanoma): -58.4% (active)
- growth (SK-MEL-28 melanoma): 36.3%
- growth (SK-MEL-2 melanoma): -74.2% (active)

SMILES: CCS(=O)(=O)OCCCl
- growth (HT29 colon): 104%
- growth (SNB-75 CNS): 70%
- growth (SNB-19 CNS): 94.3%
- growth (U251 CNS): 92.1%
- growth (PC-3 prostate): 97.6%
- growth (SK-MEL-5 melanoma): 103%
- growth (UACC-62 melanoma): 101%
- growth (LOX IMVI melanoma): 98.5%
- growth (SK-MEL-28 melanoma): 120%
- growth (SK-MEL-2 melanoma): 83.7%

SMILES: C/C(=N/N=C(N)N)c1ccc(N)cc1
- growth (HT29 colon): 103%
- growth (SNB-75 CNS): 102%
- growth (SNB-19 CNS): 96.3%
- growth (U251 CNS): 99.3%
- growth (PC-3 prostate): 92.1%
- growth (SK-MEL-5 melanoma): 107%
- growth (UACC-62 melanoma): 105%
- growth (LOX IMVI melanoma): 96.6%
- growth (SK-MEL-28 melanoma): 110%
- growth (SK-MEL-2 melanoma): 154%

SMILES: Cc1cc(O)c2c(c1)C[C@H]1[C@@H]3CC[C@H]4CC(=O)CC[C@]4(C)[C@H]3CC(=O)[C@]21C
- growth (HT29 colon): 67.6%
- growth (SNB-75 CNS): 98.4%
- growth (SNB-19 CNS): 94.5%
- growth (U251 CNS): 81.6%
- growth (PC-3 prostate): 80.9%
- growth (SK-MEL-5 melanoma): 73.3%
- growth (UACC-62 melanoma): 57.4%
- growth (LOX IMVI melanoma): 85.1%
- growth (SK-MEL-28 melanoma): 101%
- growth (SK-MEL-2 melanoma): 83.3%

SMILES: Nc1cc(Cl)c(S(N)(=O)=O)cc1S(N)(=O)=O
- growth (HT29 colon): 122%
- growth (SNB-75 CNS): 86.7%
- growth (SNB-19 CNS): 113%
- growth (U251 CNS): 100%
- growth (PC-3 prostate): 106%
- growth (SK-MEL-5 melanoma): 102%
- growth (UACC-62 melanoma): 101%
- growth (LOX IMVI melanoma): 101%
- growth (SK-MEL-28 melanoma): 121%
- growth (SK-MEL-2 melanoma): -16.2% (active)

SMILES: O=C(Nc1ccc(OCc2nnc(-c3ccccc3)o2)c(F)c1)Nc1ccc(Cl)c(C(F)(F)F)c1
- growth (HT29 colon): 9.92% (active)
- growth (SNB-75 CNS): 40.2%
- growth (SNB-19 CNS): 29.9%
- growth (U251 CNS): 7.14% (active)
- growth (PC-3 prostate): -16.2% (active)
- growth (SK-MEL-5 melanoma): 4.6% (active)
- growth (UACC-62 melanoma): 27.4%
- growth (LOX IMVI melanoma): 7.41% (active)
- growth (SK-MEL-28 melanoma): 49.2%
- growth (SK-MEL-2 melanoma): 16.2%

SMILES: CSc1nc2c(c(=O)[nH]1)C(c1ccc(Cl)cc1)C1=C(N2)/C(=C/c2ccc(Cl)cc2)CNC1 (stereo not given)
- growth (HT29 colon): -36.6% (active)
- growth (SNB-75 CNS): 51.9%
- growth (SNB-19 CNS): 46.8%
- growth (U251 CNS): -16.1% (active)
- growth (PC-3 prostate): 42%
- growth (SK-MEL-5 melanoma): 77.1%
- growth (UACC-62 melanoma): 89.2%
- growth (LOX IMVI melanoma): -61.3% (active)
- growth (SK-MEL-28 melanoma): 87.9%
- growth (SK-MEL-2 melanoma): 78.4%

SMILES: CC1CC(C)/C(=N/NC(N)=O)C(C(O)CC2CCC(=O)NC2=O)C1 (stereo not given)
- growth (HT29 colon): 35.8%
- growth (SNB-75 CNS): 57.7%
- growth (SNB-19 CNS): 31.4%
- growth (U251 CNS): 35.1%
- growth (PC-3 prostate): 40.6%
- growth (SK-MEL-5 melanoma): 31.7%
- growth (UACC-62 melanoma): 46.3%
- growth (LOX IMVI melanoma): 27.3%
- growth (SK-MEL-28 melanoma): 37%
- growth (SK-MEL-2 melanoma): 33.8%

SMILES: CCC(CCC(C)C1CCC2C3CC=C4CC(O)CCC4(C)C3CCC12C)C(C)C (stereo not given) (tested in a mixture with another compound)
- growth (HT29 colon): 98.9%
- growth (SNB-75 CNS): 119%
- growth (SNB-19 CNS): 98.6%
- growth (U251 CNS): 90.2%
- growth (PC-3 prostate): 45.8%
- growth (SK-MEL-5 melanoma): 96%
- growth (UACC-62 melanoma): 95%
- growth (LOX IMVI melanoma): 99.1%
- growth (SK-MEL-28 melanoma): 91.7%
- growth (SK-MEL-2 melanoma): 24.3%

SMILES: O=C(c1ccccc1)c1ccco1
- growth (HT29 colon): 103%
- growth (SNB-75 CNS): 80.3%
- growth (SNB-19 CNS): 93.1%
- growth (U251 CNS): 99.1%
- growth (PC-3 prostate): 95.4%
- growth (SK-MEL-5 melanoma): 106%
- growth (UACC-62 melanoma): 93%
- growth (LOX IMVI melanoma): 89.8%
- growth (SK-MEL-28 melanoma): 111%
- growth (SK-MEL-2 melanoma): 104%

SMILES: COc1ccc(-c2oc3cc(O)c(OC)c(O)c3c(=O)c2OC)cc1O
- growth (HT29 colon): 46.2%
- growth (SNB-75 CNS): 16.4%
- growth (SNB-19 CNS): 30.9%
- growth (U251 CNS): 14%
- growth (PC-3 prostate): 15.5%
- growth (SK-MEL-5 melanoma): 8.22% (active)
- growth (UACC-62 melanoma): 36%
- growth (LOX IMVI melanoma): 15.8%
- growth (SK-MEL-28 melanoma): 60.6%
- growth (SK-MEL-2 melanoma): 45.6%
